Assay outcomes as filed in PubChem BioAssay.
Avidin fluor: avidin bead compound fluorescence profile. fluorescence (KMESF) at 10 µM. AID 1775. Avidin beads, compound fluorescence 488/530 nm, flow cytometry; stronger effect = higher value. hit rate 0.38% among 220,000; in the data active = fluorescence above about 47
RGS7-Gao reg: regulators of human RGS7-Galphao interaction. binding response (% of control), % at 10 µM. AID 1439. Multiplexed bead flow cytometry, RGS7-Galphao binding; actives lie on both sides. hit rate 0.35% among 220,000; in the data active = binding response below about 49% or above about 150%; inconclusive = no clear call, values can overlap the other calls; inactive = in between;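 note: fluorescent Galphao held in activated GDP-AlF4 state binding bead-coupled RGS7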
Target sequence (P09471 whole entry, looked up): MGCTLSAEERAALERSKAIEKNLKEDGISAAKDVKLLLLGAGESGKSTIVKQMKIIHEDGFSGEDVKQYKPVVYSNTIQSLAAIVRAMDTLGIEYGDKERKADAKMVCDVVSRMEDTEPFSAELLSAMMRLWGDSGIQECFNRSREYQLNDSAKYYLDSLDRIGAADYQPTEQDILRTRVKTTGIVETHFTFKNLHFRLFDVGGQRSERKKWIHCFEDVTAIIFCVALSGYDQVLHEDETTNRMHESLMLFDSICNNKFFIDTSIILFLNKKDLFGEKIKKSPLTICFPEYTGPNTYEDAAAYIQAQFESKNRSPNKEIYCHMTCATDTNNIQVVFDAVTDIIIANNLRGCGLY
RGS4-Gao reg: modulates binding of RGS4 to human Galphao | Multiplexed bead flow cytometry; actives lie on both sides | binding response (% of control), % at 10 µM | AID 1415 | P09471 | hit rate 0.33% among 220,000; in the data active = binding response below about 49% or above about 150%; inactive = in between;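 note: fluorescent Galphao activated with aluminum fluoride binding bead-coupled RGS4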
RGS16-Gao HTS: RGS16-Galphao interaction regulator (human). hit rate 0.38% among 220,000. AID 1441. binding response (% of control), % at 10 µM. bead-based flow cytometry RGS16-Galphao binding, fluorescence; actives lie on both sides;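 note: Galphao activated by GDP with aluminum fluoride before binding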
GSH fluor: GSH bead compound fluorescence profile. AID 1776. GSH beads flow cytometry, compound fluorescence 488/530 nm; stronger effect = higher value. fluorescence (KMESF) at 10 µM. hit rate 0.25% among 190,000; in the data active = fluorescence above about 89;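 note: glutathione beads carrying GST-tagged Bcl family fusion proteins plus one bare bead set; values are compound well signal with DMSO vehicle wells as background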
RGS8-Gao: modulates binding of RGS8 to human Galphao. P09471. multiplexed bead flow cytometry; actives lie on both sides. response (percent of control binding), % at 10 µM. hit rate 0.34% among 220,000; in the data active = response below about 60% or above about 140%; inactive = in between;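 note: Galphao activated as the GDP aluminium fluoride complex binding bead-coupled RGS8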
RGS-Gao: RGS4-Galphao interaction regulator (human). shares compounds with RGS16-Gao HTS. multiplexed bead flow cytometry, RGS–Galpha-o binding. RGS4–Galpha-o binding response, % at 10 µM. hit rate 99% among 1,600;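 note: fluorescently labeled Galpha-o bound to GDP with aluminium fluoride binding biotinylated RGS beads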
Biotin-avidin: interferes with biotinylated probe binding to avidin beads. shares compounds with RGS16-Gao HTS. streptavidin beads, fluorescein-biotin binding, flow cytometry. inhibition, % at 10 µM. 1,700 tested, under 10 active. AID 1783;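 active = inhibition above 50%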;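 note: median green fluorescence of gated singlet beads compared with DMSO control wells; 0% = DMSO wells and 100% = complete loss of bead fluorescence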
RGS8-Gao single: RGS8-Galphao interaction regulation, single point confirmation; shares compounds with RGS16-Gao HTS; bead-based flow cytometry RGS8-Galphao binding, fluorescence; actives lie on both sides; binding response (% of control), % at 10 µM; hit rate 3% among 1,700; AID 1836; in the data active = binding response below about 72% or above about 130%; inactive = in between;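 note: Galphao activated as GDP AlF4 complex before binding bead RGS8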
RGS7-Gao single: RGS7-Galphao interaction regulation, single point confirmation. shares compounds with RGS16-Gao HTS. AID 1837. response (percent of control binding), % at 10 µM. bead-based flow cytometry RGS7-Galphao binding; actives lie on both sides. hit rate 7.8% among 1,700; in the data active = response below about 75% or above about 130%; inactive = in between;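 note: fluorescent Galphao activated with GDP and aluminum fluoride binding bead-coupled RGS7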
RGS16-Gao conf: confirmation of regulators of human RGS16-Galphao interaction | shares compounds with RGS16-Gao HTS | bead-based flow cytometry, RGS16-Galphao binding; actives lie on both sides | response (% of control binding), % at 10 µM | hit rate 4% among 1,700 | AID 1838; in the data active = response below about 74% or above about 130%; inactive = in between;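 note: Galphao activated as the GDP aluminium fluoride complex binding bead-coupled RGS16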
RGS4-Gao confirm: confirmation of regulators of human RGS4-Galphao interaction. shares compounds with RGS16-Gao HTS. hit rate 4% among 1,700. binding response (% of control), % at 10 µM. RGS4-Galphao binding, multiplexed bead flow cytometry; actives lie on both sides; in the data active = binding response below about 74% or above about 130%; inactive = in between
RGS19-Gao conf: confirmation of regulators of human RGS19-Galphao interaction; shares compounds with RGS16-Gao HTS; bead-based flow cytometry RGS19-Galphao binding; actives lie on both sides; response (percent of control binding), % at 10 µM; hit rate 5% among 1,700; in the data active = response below about 50% or above about 160%; inactive = in between;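 note: 100% = no compound control and 0% = blank background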
Target sequence (P09471 whole entry, looked up): as above
Target sequence (P49795 whole entry, looked up): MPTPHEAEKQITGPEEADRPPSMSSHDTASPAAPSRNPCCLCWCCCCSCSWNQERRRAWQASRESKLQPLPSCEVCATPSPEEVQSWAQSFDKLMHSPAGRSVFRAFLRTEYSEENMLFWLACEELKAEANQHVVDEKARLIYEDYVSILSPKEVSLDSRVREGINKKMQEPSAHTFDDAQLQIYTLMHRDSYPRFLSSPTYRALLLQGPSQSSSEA
* = called active by the depositor; [ ] = remark or other dose. Most compounds without a hit are left out; they make up all but 1.2% or so of the library. Unless noted, the rule behind the calls is not given here.

For C#Cc1ccc([C@@H]2C=C(C(=O)Nc3ccccc3)O[C@H](OCC)[C@H]2CCCO)cc1 the results were Avidin fluor 0, RGS7-Gao reg 12*, RGS4-Gao reg 22*, RGS16-Gao HTS 11*, GSH fluor 18, RGS8-Gao 17*, Biotin-avidin 1, RGS8-Gao single 105, RGS7-Gao single 101, RGS16-Gao conf 105, RGS4-Gao confirm 100 and RGS19-Gao conf 100.
CCOC(=O)c1nc(C)sc1-c1ccnn1S(=O)(=O)c1cccc(Cl)c1 was read as Avidin fluor 2, RGS7-Gao reg inconclusive, RGS4-Gao reg 100, RGS16-Gao HTS 104 and RGS8-Gao 102.
Screening CN1CCN(CCCNC(=O)c2ccc3c(c2)N(Cc2ccccc2)CCS3)CC1 returned Avidin fluor 3, RGS7-Gao reg 134, RGS4-Gao reg 142, RGS16-Gao HTS 140, GSH fluor 25, RGS8-Gao 145*[activator], RGS-Gao 142*, Biotin-avidin 0, RGS8-Gao single 102, RGS7-Gao single 105, RGS16-Gao conf 102, RGS4-Gao confirm 102 and RGS19-Gao conf 105.
`CCC(Oc1ccccc1)C(=O)N1CC(C)CC(C)C1` (stereo not drawn) gave Avidin fluor 8, RGS7-Gao reg 99, RGS4-Gao reg 97, RGS16-Gao HTS 79, GSH fluor 24 and RGS8-Gao 94.
For COc1ccc(N(C)C(=O)c2cc3c(s2)-c2c(C)cccc2OC3)c(OC)c1 the results were Avidin fluor 6, RGS7-Gao reg inconclusive, RGS4-Gao reg 98, RGS16-Gao HTS 106 and RGS8-Gao 103.
`COc1ccc2c(CC(=O)OCC(=O)c3ccc(F)cc3)coc2c1` gave Avidin fluor 102*, RGS7-Gao reg 181*[activator], RGS4-Gao reg 113, RGS16-Gao HTS 105, GSH fluor 29, RGS8-Gao 99, RGS-Gao 113*, Biotin-avidin -1, RGS8-Gao single 102, RGS7-Gao single 103, RGS16-Gao conf 102, RGS4-Gao confirm 105 and RGS19-Gao conf 121.
For CCOC(=O)c1sc(-c2cccc(C(F)(F)F)c2)nc1O the results were Avidin fluor 7, RGS7-Gao reg inconclusive, RGS4-Gao reg 97, RGS16-Gao HTS 96, RGS8-Gao 75, Biotin-avidin 0, RGS8-Gao single 100, RGS7-Gao single 94, RGS16-Gao conf 100, RGS4-Gao confirm 98 and RGS19-Gao conf 90.
For Cc1ccc(-n2c(C)n[nH]c2=S)cc1 the results were Avidin fluor 16, RGS7-Gao reg 119, RGS4-Gao reg 115, RGS16-Gao HTS 183*[activator], GSH fluor 9, RGS8-Gao 118, RGS-Gao 115*, Biotin-avidin 1, RGS8-Gao single 111, RGS7-Gao single 130*[activator], RGS16-Gao conf 108, RGS4-Gao confirm 111 and RGS19-Gao conf 114.
Screening C/C(=N/NC(=O)CCC(=O)Nc1cccc(Cl)c1)c1ccc(C)cc1 returned Avidin fluor 3, RGS7-Gao reg 98, RGS4-Gao reg 94, RGS16-Gao HTS 63, GSH fluor 12 and RGS8-Gao 85.
For CC1(C)CC(=O)C=C(NNC(=O)c2ccccc2)C1 the results were Avidin fluor -2, RGS7-Gao reg 9.9*, RGS4-Gao reg 4.6*, RGS16-Gao HTS 8.0*, GSH fluor 21, RGS8-Gao 14*, Biotin-avidin -1, RGS8-Gao single 103, RGS7-Gao single 103, RGS16-Gao conf 103, RGS4-Gao confirm 103 and RGS19-Gao conf 96.
Cn1nc(C(F)(F)F)c(-c2cccc(C(F)(F)F)c2)c1NC(=O)Nc1ccc(F)cc1 was read as Avidin fluor 3, RGS7-Gao reg inconclusive, RGS4-Gao reg 100, RGS16-Gao HTS 96 and RGS8-Gao 100.
`CCOc1ccc(-c2nnc(-c3ccc(OC)cc3)o2)cc1` gave Avidin fluor 2, RGS7-Gao reg 18*, RGS4-Gao reg 24*, RGS16-Gao HTS 11*, GSH fluor 10, RGS8-Gao 14*, Biotin-avidin 0, RGS8-Gao single 99, RGS7-Gao single 92, RGS16-Gao conf 95, RGS4-Gao confirm 94 and RGS19-Gao conf 94.
Cc1nc2sc(C(=O)Nc3ccccc3)c(N)c2c(C)c1[N+](=O)[O-] was read as Avidin fluor 16, RGS7-Gao reg 93, RGS4-Gao reg 90, RGS16-Gao HTS 50, GSH fluor 12 and RGS8-Gao 80.
Screening C=CCN(C(=O)Nc1ccc(Cl)cc1)C1CC(=O)N(c2ccc(OC)cc2)C1=O (stereo not drawn) returned Avidin fluor 9, RGS7-Gao reg 100, RGS4-Gao reg 101, RGS16-Gao HTS 97, GSH fluor 7 and RGS8-Gao 99.
For COc1ccc(OC)c(S(=O)(=O)N2CCC(C(=O)NCCc3ccc(OC)c(OC)c3)CC2)c1 the results were GSH fluor 17, Biotin-avidin 2, RGS8-Gao single 102, RGS7-Gao single 103, RGS16-Gao conf 106, RGS4-Gao confirm 102 and RGS19-Gao conf 117.
Screening O=C1/C(=C/C=C/c2ccccc2)Oc2c1ccc(O)c2CN1CCN(CCO)CC1 returned Avidin fluor 7, RGS7-Gao reg inconclusive, RGS4-Gao reg 85, RGS16-Gao HTS 85 and RGS8-Gao 97.
For O=C(c1cccnc1Nc1ccc2c(c1)CCC2)N1CCOCC1 the results were Avidin fluor -3, RGS7-Gao reg -1.2*, RGS4-Gao reg -3.1*, RGS16-Gao HTS -1.9*, GSH fluor 16, RGS8-Gao 8.5*, Biotin-avidin -2, RGS8-Gao single 101, RGS7-Gao single 96, RGS16-Gao conf 102, RGS4-Gao confirm 101 and RGS19-Gao conf 101.
